Compound activity deposited in PubChem by Corson Lab, School of Medicine, Indiana University.
Shown is part of a subset that was picked to be rich in hits.
FECH block – blocks human mitochondrial ferrochelatase activity; P22830; purified FECH, Ni-mesoporphyrin absorbance 550 nm; calls only at 10 µM (by protocol); hit rate 3.3% among 20,000; AID 1671448;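 active = enzyme reaction rate more than 3 SD below the solvent-only control wells on the same plate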;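 also: lower slope than DMSO wells means FECH inhibition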
Target sequence (P22830 whole entry, looked up): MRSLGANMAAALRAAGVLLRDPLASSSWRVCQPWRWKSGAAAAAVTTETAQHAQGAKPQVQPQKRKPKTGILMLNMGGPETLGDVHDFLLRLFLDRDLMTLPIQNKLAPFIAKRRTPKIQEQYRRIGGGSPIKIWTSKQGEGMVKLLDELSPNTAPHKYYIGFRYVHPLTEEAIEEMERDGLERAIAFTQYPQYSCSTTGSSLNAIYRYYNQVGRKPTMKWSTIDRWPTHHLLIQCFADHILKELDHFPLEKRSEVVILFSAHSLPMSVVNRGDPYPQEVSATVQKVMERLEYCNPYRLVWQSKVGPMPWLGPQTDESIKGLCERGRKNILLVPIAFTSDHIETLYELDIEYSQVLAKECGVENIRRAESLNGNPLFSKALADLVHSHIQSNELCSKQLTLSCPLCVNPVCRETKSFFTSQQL
Active calls of the source: *; i = inactive; + = active, no number.

SMILES | FECH block
Cc1c(CN2Cc3ncccc3C2=O)oc2ccccc12 | i
COC(=O)c1cc2n(n1)CCN(C(=O)c1ccc(-c3ncc[nH]3)s1)C2 | i
Cc1ccc(C(=O)N(C)[C@@H](C)C(=O)O)cc1NC(=O)C1CCCC1 | i
C=C(C)COc1ccccc1C(=O)NCc1cc(-c2cccnc2)no1 | i
Cc1ccc(CN2CCCN(CC(=O)Nc3c(C)cc(C)cc3C)S2(=O)=O)cc1 | +
Cc1c(-c2cc(F)c3c(c2)CC(CN)O3)c(=O)n(C)c(=O)n1C (centres undefined) | i
Cn1nc(C(=O)NCc2ccccc2)c2c1CCN(C(=O)c1ccccc1)C2 | i
Cn1c(-c2ccc(-c3nccn3CCc3cnc[nH]3)o2)nc2ccccc21 | i
CNC(=O)c1ccc(Cn2c(=O)c3cc(OC)c(OC)cc3n(CC(=O)NC(C)C)c2=O)cc1 | i
COc1ccccc1-n1cc(-c2ccnc(N(C)Cc3cnccn3)n2)cn1 | i
COc1cccc(NCc2nc3nc4c(c(=O)n3[nH]2)CCC4)c1 | +
CCC(=O)Nc1cccc(C(=O)NCCn2nc(C)c(CC)c2C)c1 | i
Cc1ccc(CN2CCCN(Cc3c(C)cc(C)cc3C)S2(=O)=O)cc1 | i
O=C(CN1CCCN(Cc2cccc(F)c2)S1(=O)=O)Nc1ccc(F)c(Cl)c1 | i
CC(=O)NCC1CCCN(Cc2cccc(Cn3cccn3)c2)C1 (centres undefined) | i
CCc1ccc2c(c1)-c1ccccc1S(=O)(=O)N2CC(=O)Nc1ccccc1C(=O)N1CCCC1 | i
O=C1NCC2(CCCN(Cc3cnc(-c4ccco4)nc3)CC2)O1 (centres undefined) | i
CC(C)(C)c1ccc(-c2nc3nc(CN4CCCCCC4)cc(=O)n3[nH]2)cc1 | i
O=S(=O)(NCc1ccccc1)N1CCC(O)CC1 | i
CCc1c(C)nc2ncnn2c1Sc1ccc(NC(=O)NCc2ccc(F)cc2)cc1 | i
COC(=O)CCC1CCCCN1C(=O)c1nc[nH]c1C (centres undefined) | i
Cc1ccc(N(Cc2nc3nc(C)cc(C)n3n2)S(=O)(=O)c2ccc(Cl)cc2)cc1 | +
CCOc1ccccc1NCc1cc(=O)n2[nH]c(NCc3ccccc3Cl)nc2n1 | +
CCN1CCN(Cc2cc(=O)n3[nH]c(-c4ccccc4C)nc3n2)CC1 | i
Cc1ccc(N(Cc2nc3nc(C)cc(C)n3n2)C(=O)Cc2ccc(Cl)cc2)cc1 | +
SMILES | FECH block
Nc1ccc(-n2cnc(-c3cccs3)c2)cn1 | i
CC(C)CN(CC(C)C)c1ncc(NS(C)(=O)=O)cc1C(=O)O | i
O=C1CN(Cc2cccc(C(F)(F)F)c2)S(=O)(=O)c2ccccc2N1Cc1ccc(Cl)cc1 | i
CCCc1cc(=O)n2[nH]c(CNc3ccc(CC)cc3)nc2n1 | i
Cc1ccc(C(=O)N(Cc2nc3nc(C)cc(C)n3n2)c2ccc(F)cc2)cc1 | i
CCc1nc2nc(C)[nH]n2c(=O)c1NC(=O)Nc1ccccc1F | i
CC(CCc1ccccc1)NC(=O)CN1c2ccc(F)cc2-c2ccccc2S1(=O)=O (centres undefined) | +
CCCc1cc(Sc2ccc(NC(=O)c3cccc(F)c3)cc2)n2ncnc2n1 | +
COC(=O)c1cccc(CN2CCC(c3nc4c(C)cccc4[nH]3)CC2)n1 | i
CCn1cnnc1CN(C)C(=O)c1ccc(OCC(=O)N2CCCCC2)cc1 | i
O=C(NCCc1csc(-c2cccnc2)n1)C1CNCCO1 (centres undefined) | i
CCC(Oc1ccccc1)C(=O)Nc1ccc(C)c(OCc2cc(=O)n3cccc(C)c3n2)c1 (centres undefined) | i
CCOc1ccc(N(Cc2nc3nc(C)cc(C)n3n2)C(=O)c2ccc(C)cc2)cc1 | +
COC(=O)CCC(=O)N(Cc1ccccc1Cl)C(C)C | i
COc1ccccc1NC(=O)CN1CCN(Cc2ccccc2Cl)S1(=O)=O | i
O=C(Nc1nc2n(n1)C(c1ccccc1Cl)C=C(c1ccccc1)N2)c1ccccc1 (centres undefined) | i
O=C(c1cc2n(n1)CCCN(c1ccncc1F)C2)N1CCOCC1 | i
Cc1ccccc1-c1ncc(CN2CCN(C)C(C(=O)O)C2)cn1 (centres undefined) | i
CCC1=C(c2ccc(OC)cc2)S(=O)(=O)N(CC(=O)Nc2c(C)cccc2CC)C1=O | i
COc1ccccc1N1CCN(C(=O)CCc2nc(-c3cc4ccc(C)cc4[nH]c3=O)no2)CC1 | +
CCc1nc2nc(C)[nH]n2c(=O)c1NC(=O)Nc1ccc(C)c(Cl)c1 | i
Cc1cccc(C(=O)Nc2cccc(OCc3cc(=O)n4ccc(C)cc4n3)c2)c1 | i
O=C(c1ccsc1)N1CC[C@@H](c2ccc3ccccc3c2)[C@H](O)C1 | i
COc1ccc(Cl)cc1Nc1c(-c2ccc3c(c2)CCCC3)c(=O)c1=O | i
CC(C)(C)CNC(=O)c1nc[nH]c1C(=O)NCC(C)(C)C | i
CC/C=C\CCCN1CCC2(CC1)CNC(=O)C2 | i
